Data published in PMC7862700, “An all-to-all approach to the identification of sequence-specific readers for epigenetic DNA modifications on cytosine”.

How the values were obtained:
Test in all cases: DAPPL (digital affinity profiling via proximity ligation, sequencing); 10 mM Tris-HCl pH 7.5, 50 mM NaCl, 1 mM DTT, 4% glycerol, room temperature, 30 min; GST-TFs on glutathione beads, 16-mer random dsDNA library, 0.1% formaldehyde crosslink after washing; high values mean tight binding
FLI1 = molecular target: T1, FLI1 (Homo sapiens, UniProt Q01543 1-452); conditions: protein: recombinant; tags: N-terminal GST; dsDNA, one strand shown
T1 sequence: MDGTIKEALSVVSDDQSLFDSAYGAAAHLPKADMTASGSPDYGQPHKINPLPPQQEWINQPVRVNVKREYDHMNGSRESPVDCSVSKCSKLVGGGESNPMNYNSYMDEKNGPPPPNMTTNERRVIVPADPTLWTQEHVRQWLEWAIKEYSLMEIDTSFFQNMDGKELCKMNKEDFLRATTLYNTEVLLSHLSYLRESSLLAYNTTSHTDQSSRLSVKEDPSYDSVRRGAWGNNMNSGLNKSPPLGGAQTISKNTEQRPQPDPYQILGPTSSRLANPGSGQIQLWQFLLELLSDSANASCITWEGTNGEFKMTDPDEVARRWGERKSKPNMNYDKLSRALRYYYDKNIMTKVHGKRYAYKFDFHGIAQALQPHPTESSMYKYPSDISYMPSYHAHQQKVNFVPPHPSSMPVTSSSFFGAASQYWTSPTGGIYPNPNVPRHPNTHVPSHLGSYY
Outline: (§1)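 GST fusions of human transcription factors were expressed in yeast and captured with glutathione beads. Once given DNA barcodes and pooled alongside a tag-only sample, they were incubated for 30 min at room temperature with 200 nmole of a random double-stranded 16-mer DNA library in Tris/NaCl/DTT/glycerol buffer, then washed, crosslinked (0.1% formaldehyde), proximity-ligated, PCR-amplified and sequenced on an Illumina NextSeq500. The binding signal of each hexamer is its read frequency for a factor divided by its frequency for the tag-only sample.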

ELK1 = molecular target: T2, ELK1 (Homo sapiens, UniProt P19419 1-428); conditions: protein: recombinant; tags: N-terminal GST; dsDNA, one strand shown
T2 sequence: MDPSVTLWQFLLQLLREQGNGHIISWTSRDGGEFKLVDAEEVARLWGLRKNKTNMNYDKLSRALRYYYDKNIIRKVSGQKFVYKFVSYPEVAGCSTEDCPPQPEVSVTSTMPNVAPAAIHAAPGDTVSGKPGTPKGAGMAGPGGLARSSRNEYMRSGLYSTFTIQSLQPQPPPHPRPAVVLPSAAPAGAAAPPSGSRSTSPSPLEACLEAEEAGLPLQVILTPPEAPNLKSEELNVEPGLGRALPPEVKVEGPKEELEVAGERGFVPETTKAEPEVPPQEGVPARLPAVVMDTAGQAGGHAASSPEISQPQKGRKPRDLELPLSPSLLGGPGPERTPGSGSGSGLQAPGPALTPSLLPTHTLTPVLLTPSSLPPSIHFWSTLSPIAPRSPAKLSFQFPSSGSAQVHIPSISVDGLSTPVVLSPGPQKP
Outline: as §1

GABPA = molecular target: T3, GABPA (Homo sapiens, UniProt Q06546 1-454); conditions: protein: recombinant; tags: N-terminal GST; dsDNA, one strand shown
T3 sequence: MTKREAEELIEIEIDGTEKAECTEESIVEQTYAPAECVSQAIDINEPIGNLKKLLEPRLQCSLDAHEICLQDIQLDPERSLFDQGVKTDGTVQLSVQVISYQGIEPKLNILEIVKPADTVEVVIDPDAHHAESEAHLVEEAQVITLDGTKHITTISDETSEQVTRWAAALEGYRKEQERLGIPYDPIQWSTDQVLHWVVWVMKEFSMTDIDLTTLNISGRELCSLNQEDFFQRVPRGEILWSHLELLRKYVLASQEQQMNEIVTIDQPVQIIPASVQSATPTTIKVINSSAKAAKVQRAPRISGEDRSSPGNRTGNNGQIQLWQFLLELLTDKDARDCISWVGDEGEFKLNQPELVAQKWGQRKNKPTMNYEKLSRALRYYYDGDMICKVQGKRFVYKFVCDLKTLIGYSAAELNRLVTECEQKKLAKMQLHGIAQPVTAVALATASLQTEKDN
Outline: as §1

ERG = molecular target: T4, ERG (Homo sapiens, UniProt P11308 1-479); conditions: protein: recombinant; tags: N-terminal GST; dsDNA, one strand shown
T4 sequence: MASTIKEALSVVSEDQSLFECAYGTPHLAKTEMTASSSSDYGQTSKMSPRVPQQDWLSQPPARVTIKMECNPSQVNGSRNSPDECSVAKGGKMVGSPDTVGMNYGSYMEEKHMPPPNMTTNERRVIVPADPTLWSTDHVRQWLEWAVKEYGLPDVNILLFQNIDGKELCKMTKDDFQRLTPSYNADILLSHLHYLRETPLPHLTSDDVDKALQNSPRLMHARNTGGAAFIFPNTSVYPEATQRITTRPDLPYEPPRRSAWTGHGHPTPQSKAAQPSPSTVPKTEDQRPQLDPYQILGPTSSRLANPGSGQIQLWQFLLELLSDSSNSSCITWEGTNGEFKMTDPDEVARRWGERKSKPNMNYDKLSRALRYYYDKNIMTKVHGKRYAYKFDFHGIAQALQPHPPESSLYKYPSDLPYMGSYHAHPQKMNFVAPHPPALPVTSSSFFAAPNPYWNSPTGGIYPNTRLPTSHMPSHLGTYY
Outline: as §1

ELF1 = ELF1 (Homo sapiens, UniProt P32519 1-619); conditions: protein: recombinant; tags: N-terminal GST; dsDNA, one strand shown
Chain of ELF1 (P32519 whole entry): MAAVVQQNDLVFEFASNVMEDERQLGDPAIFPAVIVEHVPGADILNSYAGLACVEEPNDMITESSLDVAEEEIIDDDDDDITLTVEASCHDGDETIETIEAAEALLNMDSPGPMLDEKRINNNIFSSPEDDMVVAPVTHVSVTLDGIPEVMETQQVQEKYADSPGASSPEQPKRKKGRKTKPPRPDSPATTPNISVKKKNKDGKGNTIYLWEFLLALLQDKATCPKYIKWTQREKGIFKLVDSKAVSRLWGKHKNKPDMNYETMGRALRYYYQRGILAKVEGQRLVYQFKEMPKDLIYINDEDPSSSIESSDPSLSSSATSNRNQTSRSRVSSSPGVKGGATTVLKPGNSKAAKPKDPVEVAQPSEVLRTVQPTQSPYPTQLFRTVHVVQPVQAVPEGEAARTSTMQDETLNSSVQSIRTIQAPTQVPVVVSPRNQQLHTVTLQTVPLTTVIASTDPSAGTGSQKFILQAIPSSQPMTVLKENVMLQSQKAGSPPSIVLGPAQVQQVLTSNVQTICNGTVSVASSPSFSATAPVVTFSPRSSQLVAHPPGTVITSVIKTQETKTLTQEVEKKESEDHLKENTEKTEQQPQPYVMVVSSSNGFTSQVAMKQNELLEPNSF
Outline: as §1

EHF = molecular target: T5, EHF (Homo sapiens, UniProt Q9NZC4 1-300); conditions: protein: recombinant; tags: N-terminal GST; dsDNA, one strand shown
T5 sequence: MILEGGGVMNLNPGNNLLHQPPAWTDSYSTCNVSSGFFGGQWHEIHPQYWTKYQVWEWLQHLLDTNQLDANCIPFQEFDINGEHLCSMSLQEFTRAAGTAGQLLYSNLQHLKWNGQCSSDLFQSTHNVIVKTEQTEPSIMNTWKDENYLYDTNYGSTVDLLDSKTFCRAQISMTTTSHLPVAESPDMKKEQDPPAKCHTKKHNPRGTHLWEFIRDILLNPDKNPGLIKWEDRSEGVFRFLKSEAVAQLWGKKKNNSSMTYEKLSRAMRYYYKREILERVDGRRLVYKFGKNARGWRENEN
Outline: as §1

SPI1 = SPI1 (Homo sapiens, UniProt P17947 1-270); conditions: protein: recombinant; tags: N-terminal GST; dsDNA, one strand shown
Outline: as §1

SPIB = SPIB (Homo sapiens, UniProt Q01892 1-262); conditions: protein: recombinant; tags: N-terminal GST; dsDNA, one strand shown
Chain of SPIB (Q01892 whole entry): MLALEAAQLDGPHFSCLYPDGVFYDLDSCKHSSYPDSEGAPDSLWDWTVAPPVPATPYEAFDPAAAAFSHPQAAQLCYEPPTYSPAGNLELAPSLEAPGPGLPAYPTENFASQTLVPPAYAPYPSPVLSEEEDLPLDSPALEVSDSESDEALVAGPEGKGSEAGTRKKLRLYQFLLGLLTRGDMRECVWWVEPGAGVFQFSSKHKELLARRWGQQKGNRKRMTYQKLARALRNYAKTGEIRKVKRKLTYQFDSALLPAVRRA
Outline: as §1

ELK3 = molecular target: T6, ELK3 (Homo sapiens, UniProt P41970 1-407); conditions: protein: recombinant; tags: N-terminal GST; dsDNA, one strand shown
T6 sequence: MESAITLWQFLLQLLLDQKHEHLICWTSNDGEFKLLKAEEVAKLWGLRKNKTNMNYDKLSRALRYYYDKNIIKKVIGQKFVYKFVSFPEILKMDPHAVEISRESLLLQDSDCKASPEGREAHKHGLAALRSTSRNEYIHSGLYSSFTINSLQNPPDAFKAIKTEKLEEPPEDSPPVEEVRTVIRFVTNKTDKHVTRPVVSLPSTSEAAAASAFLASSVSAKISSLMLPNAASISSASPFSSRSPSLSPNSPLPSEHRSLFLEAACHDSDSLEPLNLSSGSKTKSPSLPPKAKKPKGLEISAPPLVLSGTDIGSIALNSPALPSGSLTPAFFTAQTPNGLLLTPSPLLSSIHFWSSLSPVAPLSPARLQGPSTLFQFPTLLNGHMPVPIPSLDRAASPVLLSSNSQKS
Outline: as §1

FEV = molecular target: T7, FEV (Homo sapiens, UniProt Q99581 1-238); conditions: protein: recombinant; tags: N-terminal GST; dsDNA, one strand shown
T7 sequence: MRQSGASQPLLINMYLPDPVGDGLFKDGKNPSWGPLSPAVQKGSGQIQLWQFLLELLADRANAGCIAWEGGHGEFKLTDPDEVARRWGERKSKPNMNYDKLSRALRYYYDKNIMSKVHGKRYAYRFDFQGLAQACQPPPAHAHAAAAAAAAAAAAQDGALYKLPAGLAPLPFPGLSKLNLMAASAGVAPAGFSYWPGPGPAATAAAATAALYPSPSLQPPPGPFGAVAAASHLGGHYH
Outline: as §1

ETV5 = ETV5 (Homo sapiens, UniProt P41161 1-510); conditions: protein: recombinant; tags: N-terminal GST; dsDNA, one strand shown
Chain of ETV5 (P41161 whole entry): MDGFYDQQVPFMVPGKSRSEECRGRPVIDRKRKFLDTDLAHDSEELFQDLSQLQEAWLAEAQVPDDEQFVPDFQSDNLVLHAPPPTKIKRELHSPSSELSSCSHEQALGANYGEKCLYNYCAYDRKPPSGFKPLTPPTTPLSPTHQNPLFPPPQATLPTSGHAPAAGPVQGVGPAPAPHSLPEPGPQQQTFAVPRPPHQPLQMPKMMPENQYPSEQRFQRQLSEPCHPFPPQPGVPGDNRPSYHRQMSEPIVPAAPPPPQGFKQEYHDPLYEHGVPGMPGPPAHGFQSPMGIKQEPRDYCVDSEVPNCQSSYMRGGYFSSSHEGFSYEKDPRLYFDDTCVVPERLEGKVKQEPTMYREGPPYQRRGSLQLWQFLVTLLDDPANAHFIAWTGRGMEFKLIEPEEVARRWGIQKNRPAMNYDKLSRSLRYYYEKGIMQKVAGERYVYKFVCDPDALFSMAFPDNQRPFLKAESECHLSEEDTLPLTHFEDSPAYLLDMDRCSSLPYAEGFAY
Outline: as §1

HSF1 = HSF1 (Homo sapiens, UniProt Q00613 1-529); conditions: protein: recombinant; tags: N-terminal GST; chain copies: 3; dsDNA, one strand shown
Chain of HSF1 (Q00613 whole entry): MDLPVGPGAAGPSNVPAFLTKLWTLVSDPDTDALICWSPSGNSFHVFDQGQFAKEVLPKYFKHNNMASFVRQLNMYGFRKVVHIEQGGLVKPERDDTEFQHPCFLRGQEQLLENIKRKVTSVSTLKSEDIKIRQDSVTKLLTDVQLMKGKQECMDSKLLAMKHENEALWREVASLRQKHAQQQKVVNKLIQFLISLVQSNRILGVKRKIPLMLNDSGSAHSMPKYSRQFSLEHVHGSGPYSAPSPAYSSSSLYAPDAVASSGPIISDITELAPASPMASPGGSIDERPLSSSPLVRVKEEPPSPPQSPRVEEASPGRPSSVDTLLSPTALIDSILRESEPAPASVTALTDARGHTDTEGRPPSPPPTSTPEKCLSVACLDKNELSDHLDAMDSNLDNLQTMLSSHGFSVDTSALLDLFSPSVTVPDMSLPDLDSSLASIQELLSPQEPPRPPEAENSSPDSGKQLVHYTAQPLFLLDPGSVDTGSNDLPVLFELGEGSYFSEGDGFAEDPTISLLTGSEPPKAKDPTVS
Outline: as §1

SPIC = molecular target: T8, SPIC (Homo sapiens, UniProt Q8N5J4 1-248); conditions: protein: recombinant; tags: N-terminal GST; dsDNA, one strand shown
T8 sequence: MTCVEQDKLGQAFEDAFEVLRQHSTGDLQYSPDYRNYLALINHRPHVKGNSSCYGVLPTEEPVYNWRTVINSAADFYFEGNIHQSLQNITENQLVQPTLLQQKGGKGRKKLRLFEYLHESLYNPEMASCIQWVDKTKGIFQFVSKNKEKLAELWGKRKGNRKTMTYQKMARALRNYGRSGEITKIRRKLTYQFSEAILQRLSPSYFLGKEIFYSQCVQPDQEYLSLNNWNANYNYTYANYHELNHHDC
Outline: as §1

ELF4 = ELF4 (Homo sapiens, UniProt Q99607 1-663); conditions: protein: recombinant; tags: N-terminal GST; dsDNA, one strand shown
Chain of ELF4 (Q99607 whole entry): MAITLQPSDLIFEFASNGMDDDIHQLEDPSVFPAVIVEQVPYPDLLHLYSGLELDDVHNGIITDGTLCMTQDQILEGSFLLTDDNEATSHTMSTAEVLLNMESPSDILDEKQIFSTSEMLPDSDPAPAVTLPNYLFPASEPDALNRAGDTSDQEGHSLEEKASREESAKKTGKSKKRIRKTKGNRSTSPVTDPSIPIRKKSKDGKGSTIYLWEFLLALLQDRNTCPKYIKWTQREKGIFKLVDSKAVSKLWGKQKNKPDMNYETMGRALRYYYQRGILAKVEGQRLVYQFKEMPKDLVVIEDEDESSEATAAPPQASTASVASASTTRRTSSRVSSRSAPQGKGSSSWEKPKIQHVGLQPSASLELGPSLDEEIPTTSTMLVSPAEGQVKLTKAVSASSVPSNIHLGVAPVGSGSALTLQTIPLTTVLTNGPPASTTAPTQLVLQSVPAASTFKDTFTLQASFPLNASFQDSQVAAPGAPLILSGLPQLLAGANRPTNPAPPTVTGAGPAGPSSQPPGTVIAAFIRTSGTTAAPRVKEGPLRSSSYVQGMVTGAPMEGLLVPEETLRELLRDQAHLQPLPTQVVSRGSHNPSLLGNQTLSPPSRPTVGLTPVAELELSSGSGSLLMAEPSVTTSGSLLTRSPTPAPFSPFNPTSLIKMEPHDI
Outline: as §1

ELK4 = molecular target: T9, ELK4 (Homo sapiens, UniProt P28324-2 1-405); conditions: protein: recombinant; tags: N-terminal GST; dsDNA, one strand shown
T9 sequence: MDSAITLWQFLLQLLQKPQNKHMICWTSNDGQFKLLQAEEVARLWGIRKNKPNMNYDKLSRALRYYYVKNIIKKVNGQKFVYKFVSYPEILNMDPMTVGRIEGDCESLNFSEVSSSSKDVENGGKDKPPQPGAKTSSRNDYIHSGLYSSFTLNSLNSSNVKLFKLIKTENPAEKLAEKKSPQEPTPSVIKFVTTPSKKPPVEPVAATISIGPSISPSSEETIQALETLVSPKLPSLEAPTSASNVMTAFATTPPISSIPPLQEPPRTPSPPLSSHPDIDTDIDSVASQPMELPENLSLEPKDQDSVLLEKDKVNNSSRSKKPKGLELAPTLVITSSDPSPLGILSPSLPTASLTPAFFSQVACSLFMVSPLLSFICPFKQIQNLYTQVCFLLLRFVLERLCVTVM
Outline: as §1

ETV2 = molecular target: T10, ETV2 (Homo sapiens, UniProt O00321 1-342); conditions: protein: recombinant; tags: N-terminal GST; dsDNA, one strand shown
T10 sequence: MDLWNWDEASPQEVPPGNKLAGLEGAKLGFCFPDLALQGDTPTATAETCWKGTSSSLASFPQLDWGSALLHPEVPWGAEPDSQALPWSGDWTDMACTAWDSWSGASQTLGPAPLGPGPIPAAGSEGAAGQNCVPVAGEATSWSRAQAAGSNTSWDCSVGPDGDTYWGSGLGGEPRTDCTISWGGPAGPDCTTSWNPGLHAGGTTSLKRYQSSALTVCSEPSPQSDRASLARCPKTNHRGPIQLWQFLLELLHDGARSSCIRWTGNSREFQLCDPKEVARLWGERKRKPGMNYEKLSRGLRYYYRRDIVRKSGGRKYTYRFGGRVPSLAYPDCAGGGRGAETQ
Outline: as §1

ELF3 = molecular target: T11, ELF3 (Homo sapiens, UniProt P78545 1-371); conditions: protein: recombinant; tags: N-terminal GST; dsDNA, one strand shown
T11 sequence: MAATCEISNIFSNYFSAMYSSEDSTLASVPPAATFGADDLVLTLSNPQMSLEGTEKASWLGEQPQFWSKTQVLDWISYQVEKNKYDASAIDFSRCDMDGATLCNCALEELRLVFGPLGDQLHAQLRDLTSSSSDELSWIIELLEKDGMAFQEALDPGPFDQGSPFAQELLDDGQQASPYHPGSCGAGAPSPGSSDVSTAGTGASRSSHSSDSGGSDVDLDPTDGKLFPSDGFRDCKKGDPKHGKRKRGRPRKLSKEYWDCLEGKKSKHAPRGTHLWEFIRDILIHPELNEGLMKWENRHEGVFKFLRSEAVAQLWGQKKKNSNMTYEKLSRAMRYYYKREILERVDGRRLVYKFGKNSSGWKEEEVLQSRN
Outline: as §1

CRX = CRX (Homo sapiens, UniProt O43186 1-299); conditions: protein: recombinant; tags: N-terminal GST; dsDNA, one strand shown
Chain of CRX (O43186 whole entry): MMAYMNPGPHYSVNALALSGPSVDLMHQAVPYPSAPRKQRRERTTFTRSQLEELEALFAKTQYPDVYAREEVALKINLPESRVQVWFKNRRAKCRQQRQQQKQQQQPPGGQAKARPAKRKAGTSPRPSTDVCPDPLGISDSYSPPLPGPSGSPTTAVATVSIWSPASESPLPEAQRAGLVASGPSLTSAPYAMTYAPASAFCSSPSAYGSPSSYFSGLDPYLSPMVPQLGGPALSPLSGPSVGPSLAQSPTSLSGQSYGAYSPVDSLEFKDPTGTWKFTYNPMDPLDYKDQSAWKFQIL
Outline: as §1

ETV1 = ETV1 (Homo sapiens, UniProt P50549 1-477); conditions: protein: recombinant; tags: N-terminal GST; dsDNA, one strand shown
Chain of ETV1 (P50549 whole entry): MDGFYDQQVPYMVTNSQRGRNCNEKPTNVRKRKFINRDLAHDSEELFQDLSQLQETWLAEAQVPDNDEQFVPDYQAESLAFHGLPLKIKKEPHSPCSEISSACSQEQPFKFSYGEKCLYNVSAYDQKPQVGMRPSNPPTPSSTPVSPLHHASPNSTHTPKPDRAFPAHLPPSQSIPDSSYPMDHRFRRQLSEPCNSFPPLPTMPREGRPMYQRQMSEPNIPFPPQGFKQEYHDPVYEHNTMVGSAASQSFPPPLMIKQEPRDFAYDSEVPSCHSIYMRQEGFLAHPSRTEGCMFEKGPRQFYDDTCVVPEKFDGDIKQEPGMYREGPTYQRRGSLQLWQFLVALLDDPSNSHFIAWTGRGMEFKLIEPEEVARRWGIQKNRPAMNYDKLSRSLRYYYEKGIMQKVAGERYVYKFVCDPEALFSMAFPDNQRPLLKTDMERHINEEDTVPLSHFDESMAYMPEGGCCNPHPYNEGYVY
Outline: as §1

## ACATTA
FLI1
  binding signal: 1.17 fold enrichment (6-mer frequency, TF over GST control)
ELK1
  binding signal: 1.16 fold enrichment (6-mer frequency, TF over GST control)
GABPA
  binding signal: 1.17 fold enrichment (6-mer frequency, TF over GST control)
ERG
  binding signal: 1.08 fold enrichment (6-mer frequency, TF over GST control)
ELF1
  binding signal: 1.19 fold enrichment (6-mer frequency, TF over GST control)
EHF
  binding signal: 1.17 fold enrichment (6-mer frequency, TF over GST control)
SPI1
  binding signal: 1.06 fold enrichment (6-mer frequency, TF over GST control)
SPIB
  binding signal: 1.2 fold enrichment (6-mer frequency, TF over GST control)
ELK3
  binding signal: 1.08 fold enrichment (6-mer frequency, TF over GST control)
FEV
  binding signal: 1.16 fold enrichment (6-mer frequency, TF over GST control)
ETV5
  binding signal: 1.12 fold enrichment (6-mer frequency, TF over GST control)
HSF1
  binding signal: 1.2 fold enrichment (6-mer frequency, TF over GST control)
SPIC
  binding signal: 1.23 fold enrichment (6-mer frequency, TF over GST control)
ELF4
  binding signal: 1.2 fold enrichment (6-mer frequency, TF over GST control)
ELK4
  binding signal: 1.18 fold enrichment (6-mer frequency, TF over GST control)
ETV2
  binding signal: 1.25 fold enrichment (6-mer frequency, TF over GST control)
ELF3
  binding signal: 1.14 fold enrichment (6-mer frequency, TF over GST control)
CRX
  binding signal: 1.38 fold enrichment (6-mer frequency, TF over GST control)
ETV1
  binding signal: 1.29 fold enrichment (6-mer frequency, TF over GST control)
